Measurements: PubChem BioAssay (EPA / NIEHS)
Records with an inconclusive call do not appear. Calls of active or inactive are those of the source. How the source made its calls, unless noted: active means hit-call score of the fitted dose curve at least 0.9, where 1 is the maximum; inactive means score below 0.9.

Legend:
[1] = target: Hypoxia-inducible factor 1-alpha (Homo sapiens) (UniProt Q16665); assay: ATG_HIF1a_CIS: Attagene CIS-FACTORIAL HepG2 Assay for human Hypoxia Inducible Factor 1 (HIF1A) (AID 2282951); settings: HepG2 Attagene cis-factorial HIF1a reporter transcription; actives raise or lower the signal
Outline: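 After 24 h chemical exposure of reporter-transfected HepG2 cells, reporter cDNA was PCR-amplified, labelled by 6-FAM primer extension (2 min 95 C, 20 s 68 C, 10 min 72 C), HpaI-cut (2 h, 37 C) and analysed by CE.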

[2] = target: Hepatocyte nuclear factor 6 (Homo sapiens) (UniProt Q9UBC0); assay: ATG_HNF6_CIS: Attagene CIS-FACTORIAL HepG2 Assay for human Hepatocyte Nuclear Factor 6 (HNF6) (AID 2282952); settings: HepG2 Attagene cis-factorial HNF6 reporter transcription; actives raise or lower the signal
Outline: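 Reporter mRNA induction or loss in HepG2 after 24 h exposure; transient cis-MRTU transfection; fragments quantified by capillary electrophoresis; bidirectional analysis, DMSO as negative control.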

[3] = target: Heat shock factor protein 1 (Homo sapiens) (UniProt Q00613); assay: ATG_HSE_CIS: Attagene CIS-FACTORIAL HepG2 Assay for human Heat Shock Transcription Factor 1 (HSE) (AID 2282953); settings: HepG2 HSE cis-reporter, Attagene RNA transcription; actives raise or lower the signal
Outline: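 Cells were transfected with cis-element-driven reporter constructs, dosed for 24 h, then total RNA was reverse-transcribed and reporter cDNA amplified, FAM-labelled and digested with HpaI. Fragments were resolved by capillary electrophoresis; gain or loss was fitted against DMSO.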

[4] = ATG_MRE_CIS: Attagene CIS-FACTORIAL HepG2 Assay for human Metal Responsive Element (MRE) (AID 2282954); settings: HepG2 MRE cis-reporter transcription, Attagene multiplex; actives raise or lower the signal
Outline: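 HepG2 cells transiently transfected with cis-element-driven reporter units; mRNA measured 24 h after dosing. Reporter transcripts quantified by RT-PCR, FAM labelling, HpaI digestion and capillary electrophoresis; bidirectional fit versus DMSO.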

[5] = ATG_PBREM_CIS: Attagene CIS-FACTORIAL HepG2 Assay for human Phenobarbital-responsive Enhancer Module (PBREM) (AID 2282955); settings: HepG2 PBREM cis-reporter, Attagene multiplexed transcription; actives raise or lower the signal
Outline: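 Measures endogenous factor action on a phenobarbital-responsive enhancer module. HepG2 transiently carrying cis reporters, 24 h treatment, mRNA read-out by RT-PCR plus capillary electrophoresis.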

[6] = target: Paired box protein Pax-6 (Homo sapiens) (UniProt P26367); assay: ATG_Pax6_CIS: Attagene CIS-FACTORIAL HepG2 Assay for human Paired Box 6 (PAX6) (AID 2282956); settings: HepG2 CIS-FACTORIAL PAX6 reporter transcription, RNA readout; actives raise or lower the signal
Outline: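 Multiplexed cis-reporter HepG2 system; 24 h treatment; reporter mRNA read by RT-PCR/CE fluorescence; bidirectional fit vs DMSO.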

[7] = ATG_PXRE_CIS: Attagene CIS-FACTORIAL HepG2 Assay for human Pregnane X Receptor Element (PXRE) (AID 2282957); settings: HepG2 Attagene CIS-FACTORIAL PXRE reporter, mRNA; actives raise or lower the signal
Outline: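 Transiently transfected HepG2 cells were dosed and incubated for 24 h. RNA was then isolated, DNase-treated, reverse-transcribed and reporter sequences amplified. Labeled, HpaI-digested fragments were quantified by capillary electrophoresis against DMSO.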

[8] = ATG_PPRE_CIS: Attagene CIS-FACTORIAL HepG2 Assay for human Peroxisome Proliferator-activated Response Element (PPRE) (AID 2282958); settings: HepG2 PPRE cis-element reporter, Attagene transcription factor profiling; actives raise or lower the signal
Outline: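 PPRE activity in HepG2: transient cis-reporter transfection, 24 h compound incubation, reporter mRNA by RT-PCR and CE fluorescence; gain/loss fitted against DMSO.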

[9] = ATG_RORE_CIS: Attagene CIS-FACTORIAL HepG2 Assay for human RAR-related Orphan Receptor Element (RORE) (AID 2282959); settings: HepG2 Attagene cis-factorial RORE reporter, mRNA; actives raise or lower the signal
Outline: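 A 24-hour exposure of transfected HepG2 hepatoma cells precedes RNA isolation and reporter RT-PCR. Labeled products are digested with HpaI and resolved by capillary electrophoresis, with gain or loss of signal scored relative to DMSO.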

[10] = ATG_Sox_CIS: Attagene CIS-FACTORIAL HepG2 Assay for human SRY-box transcription factor (SOX) (AID 2282960); settings: HepG2 Attagene cis-factorial SOX reporter, mRNA; actives raise or lower the signal
Outline: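 HepG2, cis reporter units, 24 h exposure. Reporter mRNA: RT-PCR → FAM labelling → HpaI → CE fluorescence. Bidirectional fit vs DMSO.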

[11] = target: Transcription factor Sp1 (Homo sapiens) (UniProt P08047); assay: ATG_Sp1_CIS: Attagene CIS-FACTORIAL HepG2 Assay for human Specificity Protein 1 (Sp1) (AID 2282961); settings: HepG2 Sp1 cis-reporter transcription, actives raise or lower the signal
Outline: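 Liver-derived HepG2 cells, cis-element reporter library, 24 h treatment; RNA isolated, cDNA amplified with reporter-specific primers, FAM-labeled fragments sized on capillary analyzer. DMSO baseline, bidirectional curve fit.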

[12] = ATG_SREBP_CIS: Attagene CIS-FACTORIAL HepG2 Assay for human Sterol Regulatory Element Binding (SREBP) (AID 2282962); settings: HepG2 Attagene cis-factorial SREBP reporter, mRNA; actives raise or lower the signal
Outline: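 mRNA induction of transfected cis-promoter reporters in HepG2 cells, 24 h post-dose. Detection: RT-PCR with 6-FAM-labelled products, HpaI digest, capillary electrophoresis. DMSO served as negative control and baseline.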

[13] = ATG_TA_CIS: Attagene CIS-FACTORIAL HepG2 Assay for human TA Basal Promoter (AID 2282964); settings: HepG2 Attagene CIS-factorial TA basal promoter reporter; actives raise or lower the signal
Outline: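 Steps: transfect HepG2 with MRTUs; dose 24 h; isolate RNA, DNase-treat, reverse-transcribe; PCR and FAM-label reporter cDNA; digest with HpaI 2h at 37 C; run capillary electrophoresis. Activity fitted both directions against DMSO.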

[14] = ATG_TCF_b_cat_CIS: Attagene CIS-FACTORIAL HepG2 Assay for human T-Cell-Factor with beta-catenin (TCF/b-cat) (AID 2282965); settings: HepG2 TCF/beta-catenin cis-reporter transcription, actives raise or lower the signal
Outline: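 HepG2, transient MRTU transfection, cis-element-driven reporters (endogenous TFs). 24 h compound exposure. Readout: reporter mRNA by RT-PCR + 6-FAM primer extension, HpaI digest, capillary electrophoresis. Gain/loss fit vs DMSO baseline.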

[15] = ATG_TAL_CIS: Attagene CIS-FACTORIAL HepG2 Assay for human TAL Basal Promoter (AID 2282966); settings: HepG2 Attagene cis-factorial TAL promoter reporter; actives raise or lower the signal;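 further: background control endpoint measuring basal TAL promoter reporter mRNA not a specific factor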
Outline: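 Readout: reporter mRNA, fluorescence by CE. System: HepG2, transient multi-reporter transfection, endogenous TF activity. Exposure: 24 h. Analysis: bidirectional, DMSO-normalized; background control.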

[16] = ATG_TGFb_CIS: Attagene CIS-FACTORIAL HepG2 Assay for human Transforming Growth Factor (TGF) (AID 2282967); settings: HepG2 Attagene CIS TGFb reporter, mRNA transcription; actives raise or lower the signal
Outline: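 Cells were dosed for 24 hours, after which total RNA was reverse-transcribed and reporter sequences amplified, labeled and sized by capillary electrophoresis. Activity was fitted in both directions against DMSO.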

[17] = ATG_VDRE_CIS: Attagene CIS-FACTORIAL HepG2 Assay for human Vitamin D Receptor Element (VDRE) (AID 2282968); settings: HepG2 VDRE cis-reporter transcription, actives raise or lower the signal
Outline: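 Transiently transfected HepG2 cells carrying cis-regulated reporter transcription units were exposed for 24 h. Reporter mRNA was measured by RT-PCR with fluorescent labelling and capillary electrophoresis, and fitted in both directions against DMSO.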

[18] = target: Nuclear receptor subfamily 1 group I member 3 (Homo sapiens) (UniProt Q14994); assay: ATG_CAR_TRANS: Attagene TRANS-FACTORIAL HepG2 Assay for human Constitutive Androstane Receptor (CAR) (AID 2282969; active means hit-call score of the fitted dose curve at least 0.9, where 1 is the maximum;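 further: activators raise reporter mRNA above DMSO so AC50 marks induction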); settings: HepG2 Attagene TRANS-FACTORIAL CAR reporter
Outline: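 HepG2 cells transiently transfected with GAL4-UAS reporter units; TRANS format reads activity of exogenous chimeric NR-Gal4 protein. After 24 h dosing, reporter mRNA quantified by RT-PCR, 6-FAM labelling and capillary electrophoresis; gain of signal fitted against DMSO.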

[19] = target: Estrogen receptor (Homo sapiens) (UniProt P03372); assay: ATG_ERa_TRANS: Attagene TRANS-FACTORIAL HepG2 Assay for human Estrogen Receptor alpha (ERa) (AID 2282970; active means hit-call score of the fitted dose curve at least 0.9, where 1 is the maximum); settings: HepG2 Attagene TRANS ERa GAL4 reporter, mRNA
Outline: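 Transactivation via ERa-Gal4 chimera in HepG2; 24 hour incubation; reporter mRNA detected by fluorescence RT-PCR and capillary electrophoresis.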

[20] = target: Signal transducer and activator of transcription 3 (Homo sapiens) (UniProt P40763); assay: ATG_STAT3_CIS: Attagene CIS-FACTORIAL HepG2 Assay for human Signal Transducer and Activator of Transcription 3 (STAT3) (AID 2282963); settings: HepG2, Attagene cis-factorial STAT3 reporter transcription; actives raise or lower the signal
Outline: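 HepG2 cells transiently transfected with multiple cis-element-driven reporter units report endogenous transcription factor activity. After 24 h compound exposure, reporter mRNA is measured by RT-PCR, 6-FAM labelling, HpaI digestion and capillary electrophoresis. Fitted bidirectionally versus DMSO.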

Measured: AC50

Chain of Heat shock factor protein 1 (Homo sapiens) (Q00613 whole entry, looked up, the tested form may be a part): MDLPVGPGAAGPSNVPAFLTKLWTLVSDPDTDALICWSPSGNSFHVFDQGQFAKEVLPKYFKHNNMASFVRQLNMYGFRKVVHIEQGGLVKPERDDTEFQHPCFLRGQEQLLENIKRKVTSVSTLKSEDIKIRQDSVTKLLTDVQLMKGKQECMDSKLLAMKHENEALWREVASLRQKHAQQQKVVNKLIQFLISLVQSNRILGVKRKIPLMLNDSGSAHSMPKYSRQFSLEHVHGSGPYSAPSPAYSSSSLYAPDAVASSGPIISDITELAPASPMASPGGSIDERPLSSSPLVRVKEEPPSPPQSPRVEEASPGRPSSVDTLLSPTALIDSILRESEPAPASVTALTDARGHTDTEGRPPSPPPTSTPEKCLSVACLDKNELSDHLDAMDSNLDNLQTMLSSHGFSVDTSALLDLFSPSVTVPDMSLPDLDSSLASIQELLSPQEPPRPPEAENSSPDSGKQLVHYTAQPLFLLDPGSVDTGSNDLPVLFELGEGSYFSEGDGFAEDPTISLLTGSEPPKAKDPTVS
Chain of Estrogen receptor (Homo sapiens) (P03372 whole entry, looked up, the tested form may be a part): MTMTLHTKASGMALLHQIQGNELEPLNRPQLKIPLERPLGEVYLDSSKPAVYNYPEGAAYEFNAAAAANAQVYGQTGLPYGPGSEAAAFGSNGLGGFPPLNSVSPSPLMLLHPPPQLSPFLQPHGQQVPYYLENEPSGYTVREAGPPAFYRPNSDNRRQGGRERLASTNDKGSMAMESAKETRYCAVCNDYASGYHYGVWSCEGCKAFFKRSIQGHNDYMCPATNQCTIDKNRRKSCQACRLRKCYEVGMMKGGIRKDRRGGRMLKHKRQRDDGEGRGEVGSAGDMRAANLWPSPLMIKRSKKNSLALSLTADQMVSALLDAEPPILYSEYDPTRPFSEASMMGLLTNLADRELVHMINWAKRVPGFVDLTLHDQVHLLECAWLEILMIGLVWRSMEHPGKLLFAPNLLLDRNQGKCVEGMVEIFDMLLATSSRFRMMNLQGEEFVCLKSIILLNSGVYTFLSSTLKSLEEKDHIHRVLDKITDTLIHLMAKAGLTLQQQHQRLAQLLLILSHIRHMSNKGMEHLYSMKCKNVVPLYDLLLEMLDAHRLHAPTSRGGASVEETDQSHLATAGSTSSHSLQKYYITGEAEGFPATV
Chain of Paired box protein Pax-6 (Homo sapiens) (P26367 whole entry, looked up): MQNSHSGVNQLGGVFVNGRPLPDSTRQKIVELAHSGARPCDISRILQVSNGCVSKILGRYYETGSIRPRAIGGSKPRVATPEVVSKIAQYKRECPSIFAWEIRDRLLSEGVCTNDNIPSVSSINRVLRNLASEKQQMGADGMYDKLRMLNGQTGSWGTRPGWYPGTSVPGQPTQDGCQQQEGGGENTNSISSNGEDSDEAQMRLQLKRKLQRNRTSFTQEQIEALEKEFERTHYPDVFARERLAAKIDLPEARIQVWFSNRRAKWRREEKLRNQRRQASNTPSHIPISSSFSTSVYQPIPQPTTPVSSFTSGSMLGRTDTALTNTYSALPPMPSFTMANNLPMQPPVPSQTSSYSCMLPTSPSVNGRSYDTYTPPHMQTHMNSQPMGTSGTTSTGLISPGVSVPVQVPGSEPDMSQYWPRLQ
Chain of Hepatocyte nuclear factor 6 (Homo sapiens) (Q9UBC0 whole entry, looked up, the tested form may be a part): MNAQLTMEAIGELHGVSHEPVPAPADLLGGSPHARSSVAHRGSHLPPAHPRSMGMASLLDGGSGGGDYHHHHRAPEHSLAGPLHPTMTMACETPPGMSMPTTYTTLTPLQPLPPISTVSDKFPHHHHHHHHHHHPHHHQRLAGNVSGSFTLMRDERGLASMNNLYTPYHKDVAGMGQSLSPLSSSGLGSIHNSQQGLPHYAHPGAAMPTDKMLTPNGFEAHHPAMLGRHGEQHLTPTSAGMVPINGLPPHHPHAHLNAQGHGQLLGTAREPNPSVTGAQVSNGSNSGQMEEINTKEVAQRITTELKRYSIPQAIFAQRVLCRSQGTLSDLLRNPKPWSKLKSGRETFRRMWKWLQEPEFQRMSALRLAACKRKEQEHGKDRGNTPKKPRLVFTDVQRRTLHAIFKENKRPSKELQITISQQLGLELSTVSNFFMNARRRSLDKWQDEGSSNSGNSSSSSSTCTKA
Chain of Transcription factor Sp1 (Homo sapiens) (P08047 whole entry, looked up, the tested form may be a part): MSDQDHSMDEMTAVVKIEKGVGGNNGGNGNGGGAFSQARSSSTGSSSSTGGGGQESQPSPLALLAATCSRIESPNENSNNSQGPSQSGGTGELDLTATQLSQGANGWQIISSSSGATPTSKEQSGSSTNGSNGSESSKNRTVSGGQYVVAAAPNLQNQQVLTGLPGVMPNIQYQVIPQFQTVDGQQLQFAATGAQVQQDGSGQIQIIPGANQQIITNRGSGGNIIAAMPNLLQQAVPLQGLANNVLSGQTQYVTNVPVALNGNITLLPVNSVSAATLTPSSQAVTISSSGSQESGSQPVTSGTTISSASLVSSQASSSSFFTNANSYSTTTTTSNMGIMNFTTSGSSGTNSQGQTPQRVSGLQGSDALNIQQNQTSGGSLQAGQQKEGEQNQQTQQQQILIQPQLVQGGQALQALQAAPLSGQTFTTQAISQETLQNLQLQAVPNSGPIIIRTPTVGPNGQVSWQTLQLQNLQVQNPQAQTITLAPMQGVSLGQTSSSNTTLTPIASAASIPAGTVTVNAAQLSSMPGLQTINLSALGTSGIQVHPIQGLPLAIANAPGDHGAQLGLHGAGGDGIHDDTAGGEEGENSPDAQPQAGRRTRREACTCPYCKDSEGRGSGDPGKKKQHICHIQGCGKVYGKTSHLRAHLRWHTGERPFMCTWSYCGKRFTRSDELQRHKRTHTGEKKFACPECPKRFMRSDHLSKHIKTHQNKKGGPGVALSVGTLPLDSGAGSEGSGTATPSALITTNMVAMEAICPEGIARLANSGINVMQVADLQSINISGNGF
Chain of Signal transducer and activator of transcription 3 (Homo sapiens) (P40763 whole entry, looked up): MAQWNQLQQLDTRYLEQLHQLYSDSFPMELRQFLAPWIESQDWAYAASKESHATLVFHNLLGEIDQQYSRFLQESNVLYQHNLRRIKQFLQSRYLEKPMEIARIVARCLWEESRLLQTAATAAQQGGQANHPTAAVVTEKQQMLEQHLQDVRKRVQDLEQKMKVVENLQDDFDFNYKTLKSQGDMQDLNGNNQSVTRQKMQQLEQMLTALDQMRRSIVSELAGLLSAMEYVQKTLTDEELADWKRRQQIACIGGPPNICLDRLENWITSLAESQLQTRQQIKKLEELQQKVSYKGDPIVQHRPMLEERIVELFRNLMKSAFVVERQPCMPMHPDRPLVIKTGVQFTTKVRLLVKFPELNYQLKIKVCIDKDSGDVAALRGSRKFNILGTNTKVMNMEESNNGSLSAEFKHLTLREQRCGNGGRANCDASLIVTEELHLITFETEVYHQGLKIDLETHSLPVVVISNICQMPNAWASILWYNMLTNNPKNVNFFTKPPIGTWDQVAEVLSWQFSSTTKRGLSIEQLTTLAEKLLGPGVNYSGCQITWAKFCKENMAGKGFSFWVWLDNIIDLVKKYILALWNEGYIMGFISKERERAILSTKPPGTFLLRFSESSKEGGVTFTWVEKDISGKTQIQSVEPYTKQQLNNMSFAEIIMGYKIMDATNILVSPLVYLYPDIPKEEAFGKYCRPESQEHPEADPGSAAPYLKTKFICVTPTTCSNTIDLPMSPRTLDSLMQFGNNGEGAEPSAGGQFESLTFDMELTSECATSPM
Chain of Hypoxia-inducible factor 1-alpha (Homo sapiens) (Q16665 whole entry, looked up): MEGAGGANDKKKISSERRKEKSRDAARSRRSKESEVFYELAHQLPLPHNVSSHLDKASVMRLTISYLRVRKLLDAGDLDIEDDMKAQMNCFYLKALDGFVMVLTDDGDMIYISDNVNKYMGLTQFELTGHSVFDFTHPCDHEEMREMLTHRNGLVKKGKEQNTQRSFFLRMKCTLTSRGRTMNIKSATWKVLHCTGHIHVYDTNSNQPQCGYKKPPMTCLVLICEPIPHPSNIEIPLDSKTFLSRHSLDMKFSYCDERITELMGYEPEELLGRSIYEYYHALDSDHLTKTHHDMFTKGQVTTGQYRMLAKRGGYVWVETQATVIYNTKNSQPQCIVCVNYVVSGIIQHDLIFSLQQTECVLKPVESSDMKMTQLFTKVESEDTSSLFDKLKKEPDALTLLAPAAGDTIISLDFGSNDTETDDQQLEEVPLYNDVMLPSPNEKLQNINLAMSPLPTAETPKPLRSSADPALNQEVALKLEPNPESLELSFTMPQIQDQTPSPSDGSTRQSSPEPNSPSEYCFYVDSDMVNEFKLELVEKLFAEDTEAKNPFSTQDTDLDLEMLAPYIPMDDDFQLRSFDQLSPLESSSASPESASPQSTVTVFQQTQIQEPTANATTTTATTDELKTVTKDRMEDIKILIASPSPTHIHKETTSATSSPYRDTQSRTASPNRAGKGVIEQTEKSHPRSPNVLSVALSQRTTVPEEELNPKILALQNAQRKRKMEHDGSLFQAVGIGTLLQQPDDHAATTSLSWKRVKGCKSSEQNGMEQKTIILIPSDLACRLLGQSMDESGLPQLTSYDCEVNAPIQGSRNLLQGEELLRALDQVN
Chain of Nuclear receptor subfamily 1 group I member 3 (Homo sapiens) (Q14994 whole entry, looked up, the tested form may be a part): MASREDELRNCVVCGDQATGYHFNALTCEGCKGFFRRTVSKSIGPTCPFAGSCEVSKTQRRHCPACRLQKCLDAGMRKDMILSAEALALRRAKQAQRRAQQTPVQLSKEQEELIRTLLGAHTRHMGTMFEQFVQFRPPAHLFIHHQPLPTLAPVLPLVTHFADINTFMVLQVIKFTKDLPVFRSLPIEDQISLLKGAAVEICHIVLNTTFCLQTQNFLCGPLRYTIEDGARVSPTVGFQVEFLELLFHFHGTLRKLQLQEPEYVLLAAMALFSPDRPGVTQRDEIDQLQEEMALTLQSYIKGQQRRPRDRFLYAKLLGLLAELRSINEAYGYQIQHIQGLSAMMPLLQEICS

O=C=Nc1ccc(Cl)cc1
not listed: [20]
inactive: all other assays above

Cc1cc(Cl)ccc1O
not listed: [19] | [20]
inactive: all other assays above

C=CC(=O)OCC(COC(=O)C=C)(COC(=O)C=C)COC(=O)C=C
active: [3] 56.5 µM | [4] 8.5 µM | [6] 8.18 µM | [9] 8.19 µM | [11] 8.41 µM | [14] 8.6 µM
not listed: [13] | [17] | [18] | [19]
inactive: all other assays above

Brc1c(Br)c(Br)c(Oc2c(Br)c(Br)c(Br)c(Br)c2Br)c(Br)c1Br
not listed: [19] | [20]
inactive: all other assays above

O=C(O)C1(c2ccc3c(c2)OC[C@H](Cc2ccc(-c4ccccc4)cc2)[C@H]3O)CCCC1
active: [4] 2.85 µM | [12] 5.92 µM
not listed: [13] | [19]
inactive: all other assays above

Oc1cccc(-c2ccccc2)c1
active: [7] 27.2 µM | [11] 168 µM | [12] 64.2 µM | [17] 66.3 µM
not listed: [19] | [20]
inactive: all other assays above

CCOP(=S)(OCC)OP(=S)(OCC)OCC
active: [1] 49.2 µM | [7] 1.11 µM
not listed: [17] | [19]
inactive: all other assays above

CN(N=O)c1ccc([N+](=O)[O-])cc1
active: [7] 18.6 µM
not listed: [18]
inactive: all other assays above

Cc1cc(C(C)(C)c2ccc(O)c(C)c2)ccc1O
inactive: [8] | [9] | [11] | [15] | [16]
active: [1] 30.3 µM | [2] 93.9 µM | [3] 39.5 µM | [4] 50.6 µM | [5] 18.1 µM | [6] 50 µM | [7] 1.7 µM | [10] 50 µM | [12] 30.3 µM | [20] 93.9 µM | [14] 41.3 µM

O=[N+]([O-])c1cccc2ccccc12
active: [7] 27.6 µM | [19] 39.9 µM
not listed: [17] | [18]
inactive: all other assays above

Cc1ccccc1OP(=O)(Oc1ccccc1)Oc1ccccc1
active: [4] 59.8 µM | [7] 0.236 µM | [12] 7.9 µM | [17] 1.25 µM | [19] 3.57 µM
not listed: [13] | [20]
inactive: all other assays above

O=C(NC(=O)c1c(F)cccc1F)Nc1cc(Cl)c(Oc2ncc(C(F)(F)F)cc2Cl)c(Cl)c1
not listed: [18]
inactive: all other assays above

CC(C)(c1ccc(O)c(-c2ccccc2)c1)c1ccc(O)c(-c2ccccc2)c1
active: [4] 2.93 µM | [7] 0.965 µM
not listed: [13] | [17] | [18] | [20]
inactive: all other assays above
